Our source for the outcome and AC50 values is PubChem BioAssay (EPA / NIEHS).

Structures are written as SMILES. Inconclusive results are not listed. Activity calls are given as the source filed them. The calls were made as follows: active = hit-call score of the fitted dose curve at least 0.9, where 1 is the maximum; inconclusive = response in the unintended direction; inactive = score below 0.9.

Sequence of Ratio of Nucleoli Translocation and Cytoplasm, AR (gene 367) (P10275 whole entry, looked up, the tested form may be a part): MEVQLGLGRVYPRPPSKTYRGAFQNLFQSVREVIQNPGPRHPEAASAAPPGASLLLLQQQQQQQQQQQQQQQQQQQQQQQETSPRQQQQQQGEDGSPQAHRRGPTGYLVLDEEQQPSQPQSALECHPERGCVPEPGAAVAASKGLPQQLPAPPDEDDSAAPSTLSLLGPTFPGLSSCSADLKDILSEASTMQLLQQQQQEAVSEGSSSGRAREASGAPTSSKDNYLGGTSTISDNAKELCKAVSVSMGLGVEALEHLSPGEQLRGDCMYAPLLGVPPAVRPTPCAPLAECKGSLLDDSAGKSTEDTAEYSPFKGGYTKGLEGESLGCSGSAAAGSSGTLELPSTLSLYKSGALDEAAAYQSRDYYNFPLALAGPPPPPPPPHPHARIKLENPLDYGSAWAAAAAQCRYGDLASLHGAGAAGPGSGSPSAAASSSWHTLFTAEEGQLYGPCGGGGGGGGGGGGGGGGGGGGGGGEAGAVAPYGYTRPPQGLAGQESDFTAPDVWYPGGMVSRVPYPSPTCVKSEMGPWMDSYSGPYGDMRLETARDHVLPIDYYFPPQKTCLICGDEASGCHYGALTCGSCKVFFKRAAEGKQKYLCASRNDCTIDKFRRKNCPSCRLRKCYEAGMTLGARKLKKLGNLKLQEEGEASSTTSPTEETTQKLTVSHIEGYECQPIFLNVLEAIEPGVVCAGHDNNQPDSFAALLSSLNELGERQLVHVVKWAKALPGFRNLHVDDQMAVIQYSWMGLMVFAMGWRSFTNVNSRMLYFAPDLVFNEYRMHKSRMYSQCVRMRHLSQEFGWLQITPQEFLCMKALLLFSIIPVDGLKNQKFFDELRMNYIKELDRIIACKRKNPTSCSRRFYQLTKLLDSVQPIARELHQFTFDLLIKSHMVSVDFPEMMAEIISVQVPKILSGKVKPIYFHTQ

This assay addresses Ratio of Nucleoli Translocation and Cytoplasm, AR (gene 367) (UniProt P10275). The assay is described as follows: UPITT_HCI_U2OS_AR_TIF2_Nucleoli_Cytoplasm_Ratio_Agonist: University of Pittsburgh U2OS Androgen Receptor-Transcriptional Intermediary Factor 2 (AR-TIF2) Agonism High Content Imaging Assay for Ratio of Nucleoli Translocation and Cytoplasm (AID 2284000).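 Also: hits raise the red nucleolar to cytoplasm ratio above vehicle.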 From the text:
UPITT_AR_TIF2_PPIB is a cell-based, high-content imaging assay that uses U2OS, a human osteosarcoma cell line, expressing a human androgen receptor fused to red fluorescent protein and the coactivator TIF2 fused to green fluorescent protein. UPITT_HCI_U2OS_AR_TIF2_Nucleoli_Cytoplasm_Ratio_Agonist is one of four assay components measured from the UPITT_AR_TIF2_PPIB assay. It is designed to make measurements of the ratio of red fluorescence localized in the nucleolar region of the cell nucleus to red fluorescence localized in the cytoplasm as detected with high-content fluorescent imaging.Data from the assay component UPITT_HCI_U2OS_AR_TIF2_Nucleoli_Cytoplasm_Ratio_Agonist was analyzed into 1 assay endpoint. This assay endpoint, UPITT_HCI_U2OS_AR_TIF2_Nucleoli_Cytoplasm_Ratio_Agonist, was analyzed in the positive analysis fitting direction relative to DMSO as the baseline of activity. Using a type of binding reporter, measures of receptor for gain-of-signal activity can be used to understand the binding at the pathway-level as it relates to the gene AR.
Daughter plates containing 2 uL of 10 mM compounds in DMSO were prepared and replicated from the 384-well Library of Pharmacologically Active Compounds (LOPAC) master plates using the Bravo outfitted with a 384-well transfer head. Aluminum adhesive plate seals were applied with an Abgene Seal-IT 100 (Rochester, NY) plate sealer, and the plates were stored at -20 C in a Matrical MatriMinistore (Spokane, WA) automated compound storage and retrieval system. For screening, LOPAC daughter plates were withdrawn from -20C storage, thawed to ambient temperature, centrifuged 1-2 min at 50 g, and the plate seals were removed before the transfer of 98 uL of serum-free tissue culture medium (SFM) into wells using the BioTek Microflo liquid handler (BioTek, Winooski, VT) to generate a 200 uM intermediate stock concentration of library compounds (2.0% DMSO). The diluted compounds were mixed by repeated aspiration and dispensation using a 384-well P30 dispensing head on the Evolution P3 (EP3) liquid handling platform (PerkinElmer, Waltham, MA) and then 5 uL of diluted compounds was transferred to the wells of assay plates. In the LOPAC screen, compounds were individually tested at a final concentration of 20 uM (0.2% DMSO). After the diluted compounds had been transferred from the daughter plates to the primary HCS assay plates, aluminum adhesive plate seals were applied and the diluted daughter plates were stored frozen at -20C. To confirm active compounds identified in the primary screen, we withdrew the LOPAC daughter plates containing the 200 uM intermediate concentration of library compounds (2.0% DMSO) from -20C storage, thawed them to ambient temperature, centrifuged them for 1-2 min at 50 g, and removed the plate seals. A work list was generated to direct the Multiprobe Janus liquid handling platform (PerkinElmer) to cherry pick 75 uL from the wells of the diluted daughter plates that were flagged active in the primary screen and to reformat these into a 384-well plate hit confirmation daughter plate. Five microliters of primary HCS active compounds was then transferred into triplicate wells of assay plates using a 384-well P30 dispensing head on the Evolution P3 (EP3) liquid handling platform (PerkinElmer). […] Daughter plates containing 2 uL of the serially diluted compounds in DMSO were prepared and replicated from the 384-well serial dilution master plates using the Bravo outfitted with a 384-well transfer head. Aluminum adhesive plate seals were applied and plates were stored at -20C. For testing in the bioassays, daughter plates were withdrawn from -20C storage, thawed to ambient temperature, centrifuged for 1-2 min at 50 g, and the plate seals were removed before the transfer of 38 uL of SFM into wells using the BioTek Microflo liquid handler (BioTek) to generate an intermediate stock concentration of library compounds ranging from 1.95 to 500 uM (5.0% DMSO). […]
`CCC(C)N(C)C(=O)c1cc2ccccc2c(-c2ccccc2Cl)n1` (stereo unspecified): the outcome was inactive. On to `CC1=C(C)S(=O)(=O)CCS1(=O)=O`, for which the result was inactive. On the same count and under the same terms, for `NCCOCCOCCN` the value was “inactive”. One may read the AC50 as the concentration at which the activity in the assay is half-maximal. Take `CSc1ccc(Oc2ccc(S(N)(=O)=O)cc2CN(C)C)cc1C`: the AC50 was 74.8 µM (active). With `Cc1ccc(-c2cc(C(F)(F)F)nn2-c2ccc(S(N)(=O)=O)cc2)cc1`, the result was inactive. Still for that read-out and setting: to `CCCCCCCCCC[N+](C)(C)[O-]` belongs “inactive”; to `Nc1nc(=S)c2[nH]cnc2[nH]1`, “inactive”; to `O=C1CCCCC1`, “inactive”. Take `Cc1c(C)c2c(c(C)c1O)CCC(C)(COc1ccc(CC3SC(=O)NC3=O)cc1)O2` (stereo unspecified): the outcome was inactive. Consider `CCN(CC)CCOc1ccc(C(=C(Cl)c2ccccc2)c2ccccc2)cc1`, for which the outcome was inactive. As for `O=C1OC(c2ccc(O)cc2)(c2ccc(O)cc2)c2ccccc21`, the AC50 was 77 µM (active). Consider `C#CC(O)C(CC)CCCC` (stereo unspecified), for which the result was inactive. On to `O=C(Oc1ccccc1)c1cccc(C(=O)Oc2ccccc2)c1`, for which the outcome was inactive. Consider `CCOCCOCCO`, for which the result was inactive. `Cc1cc(SC2=C(O)C[C@@](CCc3ccc(N)cc3)(C(C)C)OC2=O)c(C(C)(C)C)cc1CO`: the result was inactive.

With `O=C(NS(=O)(=O)/C=C/c1cccs1)c1ccc(F)cc1Br`, the outcome was inactive.
